According to PubChem BioAssay (NCATS):
Results filed as inconclusive are left out. Unmarked numbers belong to inactive results. Activity calls are given as the source filed them. The call rests on the fitted dose curve; in most records, active means well fitted cell-killing curve with a large enough effect; inconclusive means small, poorly fitted or top-dose-only effect, or effect the other way; inactive means no such curve, though single readings can be large or run the other way.

Test: Quantitative High-Throughput drug screen in 47 multiple myeloma cell lines against the NCATS MIPE library collection: KMS28PE_JCRB cell viability assay (AID 1918983); further: nearly all actives have a fitted effect of over 35% in size
Conditions: KMS28PE multiple myeloma viability, CellTiter-Glo ATP, 48 h; series mostly up to 45.8 µM; viability, % of DMSO control: at the top concentration
Description: PI: Beverly A. Mock Ph.D.
Laboratory of Cancer Biology and Genetics,
Center for Cancer Research, National Cancer Institute,
National Institute of Health, Bethesda, Maryland
Drug resistance and disease progression are common in multiple myeloma (MM) patients, underscoring the need for new therapeutic combinations. […] We hypothesized that effective combinations would reduce MYC expression and enhance p16 activity. […] These preclinical data identify potentially useful drug combinations for evaluation in drug-resistant MM and reveal potential mechanisms of combined drug sensitivity.
Described herein is the primary MIPE qHTS used to cherrypick compounds. Validated compounds were then further tested for potential synergistic activiy.
[1] Peat TJ, Gaikwad SM, Dubois W, Gyabaah-Kessie N, Zhang S, Gorjifard S, Phyo Z, Andres M, Hughitt VK, Simpson RM, Miller MA, Girvin AT, Taylor A, Williams D, D'Antonio N, Zhang Y, Rajagopalan A, Flietner E, Wilson K, Zhang X, Shinn P, Klumpp-Thomas C, McKnight C, Itkin Z, Chen L, Kazandijian D, Zhang J, Michalowski AM, Simmons JK, Keats J, Thomas CJ, Mock BA. Drug combinations identified by high-throughput screening promote cell cycle transition and upregulate Smad pathways in myeloma. Cancer Lett. 2023 Aug 1;568:216284. doi: 10.1016/j.canlet.2023.216284. Epub 2023 Jun 24. PMID: 37356470; PMCID: PMC10408729.
SEQUENCE No. (e.g., 1, 2, 3, etc.); […] (e.g., Cells, Incubation, Reagent, etc.); VALUE and DESCRIPTION.
1; Cells; 5 uL; white, solid bottom 1536-well Greiner assay plate.
2; Compounds; 23 nL; Kalypsis pin tool (Wako USA) equipped with a 1536-well pin head to transfer to the assay plates.
3; Incubation; 48 hours; 37C incubation.
4; Reagent;5uL; CellTiter Glo (Promega).
5; Detector; 425V; Luminescence; Viewlux PerkinElmer.
NOTES (numbers refer to Sequence numbers above)
1. The cell-based screening methods employed in this study were like those previously published. Briefly, the corresponding myeloma cell lines were screened in 1,536-well plates with 500 cells, 5-uL per well for inhibition of cell viability (assessed by measuring ATP levels with CellTiterGlo).
2. NCATS MIPE 4.0 library of approved and investigational drugs were added using the Kalypsis pin tool. Wells treated with DMSO only for 100% viability and media only for 0% viability were used as controls.
3. The assay plates were covered and incubated for 48 hours in a 37C, 5% CO2 incubator with controlled humidity.
4. After 48 hours, CellTilter-GloTM luminescent substrate mix (Promega) reagent was added to the assay plate and plates we incubated for 5 min at room temperature.
5. Signal was measured as median relative luminescence units on a ViewLux (PerkinElmer) multiplate reader.
[1] Heske CM, Davis MI, Baumgart JT, Wilson K, Gormally MV, Chen L, Zhang X, Ceribelli M, Duveau DY, Guha R, Ferrer M, Arnaldez FI, Ji J, Tran HL, Zhang Y, Mendoza A, Helman LJ, Thomas CJ. Matrix Screen Identifies Synergistic Combination of PARP Inhibitors and Nicotinamide Phosphoribosyltransferase (NAMPT) Inhibitors in Ewing Sarcoma. Clin Cancer Res. 2017 Dec 1;23(23):7301-7311. doi: 10.1158/1078-0432.CCR-17-1121. Epub 2017 Sep 12. PMID: 28899971; PMCID: PMC6636827.
Potency means the concentration at half of the fitted maximal effect.

Row | SMILES | Potency | viability, % of DMSO control [%]
1 | O=C(O)c1cc(=O)[nH]c(=O)[nH]1 | 5.9 µM (active) | –
2 | CC[C@H](NC(C)C)[C@H](O)c1ccc(O)c2[nH]c(=O)ccc12 | – | 114
3 | Nc1nc(=S)c2[nH]cnc2[nH]1 | 8.33 µM (active) | –
4 | CO[C@@H]1[C@@H](OC(N)=O)[C@@H](O)[C@H](Oc2ccc3c(O)c(NC(=O)c4ccc(O)c(CC=C(C)C)c4)c(=O)oc3c2C)OC1(C)C | 4.69 µM (active) | –
5 | CCN1CCCC1CNC(=O)c1cc(S(N)(=O)=O)ccc1OC (stereo not given) | – | 105
6 | CCCc1nc(C)c2c(=O)[nH]c(-c3cc(S(=O)(=O)N4CCN(CC)CC4)ccc3OCC)nn12 | 8.33 µM (active) | –
7 | COc1ccc2cc3[n+](cc2c1OC)CCc1cc2c(cc1-3)OCO2 | 16.6 µM (active) | –
8 | CCOC(=O)c1ccc(OC(=O)CCCCCN=C(N)N)cc1 | – | 159
9 | CCC(=O)O[C@]1(C(=O)SCF)[C@H](C)C[C@H]2[C@@H]3C[C@H](F)C4=CC(=O)C=C[C@]4(C)[C@@]3(F)[C@@H](O)C[C@@]21C | – | 124
10 | CC(=O)CC(c1ccccc1)c1c(O)c2ccccc2oc1=O (stereo not given) | – | 116
11 | CCCc1cc(C(N)=S)ccn1 | – | 132
12 | COc1nc(N)nc2c1ncn2[C@@H]1O[C@H](CO)[C@@H](O)[C@@H]1O | – | 119
13 | CNC(=O)c1cc(Oc2ccc(NC(=O)Nc3ccc(Cl)c(C(F)(F)F)c3)cc2)ccn1 | 26.4 µM (active) | –
14 | CC(=O)Oc1ccccc1C(=O)Nc1ncc([N+](=O)[O-])s1 | 38.2 µM (active) | –
15 | CC(=O)[C@H]1CC[C@H]2[C@@H]3CCC4=CC(=O)CC[C@]4(C)[C@H]3CC[C@]12C | – | 99.3
16 | COc1ccccc1OCC(O)COC(N)=O (stereo not given) | – | 131
17 | CC1=C(C(=O)O)N2C(=O)[C@@H](NC(=O)C(N)c3ccccc3)[C@H]2SC1 (stereo not given in full) | – | 126
18 | OCc1ccc(-c2nn(Cc3ccccc3)c3ccccc23)o1 | – | 122
19 | CCn1cc(C(=O)O)c(=O)c2cc(F)c(N3CCN(C)CC3)cc21 | – | 109
20 | O=S(=O)(c1cccc2cnccc12)N1CCCNCC1 | 18.7 µM (active) | –

Row | SMILES | Potency | viability, % of DMSO control [%]
21 | Cc1ccnc2c1NC(=O)c1cccnc1N2C1CC1 | – | 128
22 | CCOC(=O)[C@H](CCc1ccccc1)N[C@H]1CS[C@H](c2cccs2)CN(CC(=O)O)C1=O | 18.7 µM (active) | –
23 | CCN(C)C(=O)Oc1cccc([C@H](C)N(C)C)c1 | – | 127
24 | COc1cc(NS(=O)(=O)c2ccc(N)cc2)nc(OC)n1 | – | 146
25 | COc1ccc(C(=O)CC(=O)c2ccc(C(C)(C)C)cc2)cc1 | 8.33 µM (active) | –
26 | CCN[C@H]1C[C@H](C)S(=O)(=O)c2sc(S(N)(=O)=O)cc21 | – | 106
27 | Cc1ccc(S(=O)(=O)N[C@@H](Cc2ccccc2)C(=O)CCl)cc1 | 20.9 µM (active) | –
28 | CC(=O)[C@H]1CC[C@H]2[C@@H]3CC=C4C[C@@H](O)CC[C@]4(C)[C@H]3CC[C@]12C | – | 113
29 | CC(C)C[C@H](NC(=O)[C@H](CCc1ccccc1)NC(=O)CN1CCOCC1)C(=O)N[C@@H](Cc1ccccc1)C(=O)N[C@@H](CC(C)C)C(=O)[C@@]1(C)CO1 | 0.003 µM (active) | –
30 | CO[C@@]12[C@H](COC(N)=O)C3=C(C(=O)C(C)=C(N)C3=O)N1C[C@@H]1N[C@@H]12 | 23.5 µM (active) | –
31 | COc1cnc(NS(=O)(=O)c2ccc(N)cc2)nc1 | – | 123
32 | O=C(O)C1CCCN(CCC=C(c2ccccc2)c2ccccc2)C1 (stereo not given) | – | 102
33 | O=C(O)c1ccc(-n2nc(-c3ccccc3O)nc2-c2ccccc2O)cc1 | – | 113
34 | COc1cc2c(Nc3ccc(Br)cc3F)ncnc2cc1OCC1CCN(C)CC1 | 16.6 µM (active) | –
35 | O=P(O)(O)C(O)(Cc1cccnc1)P(=O)(O)O | – | 126
36 | COC(=O)Nc1nc2ccc(C(=O)c3ccccc3)cc2[nH]1 | 1.87 µM (active) | –
37 | Cc1nnc(NS(=O)(=O)c2ccc(N)cc2)s1 | 23.5 µM (active) | –
38 | Cc1cccc(Nc2ccncc2S(=O)(=O)NC(=O)NC(C)C)c1 | – | 101
39 | CN1CCN(c2c(F)cc3c(=O)c(C(=O)O)cn4c3c2OCN4C)CC1 | – | 125
40 | NC1(c2ccc(-c3nc4ccn5c(=O)[nH]nc5c4cc3-c3ccccc3)cc2)CCC1 | 6.62 µM (active) | –
